According to PubChem BioAssay (NCATS):
Records with an inconclusive call do not appear. Active and inactive are the calls of the source. Calls come from the whole dose curve; as a rule, active = well fitted cell-killing curve with a large enough effect; inconclusive = small, poorly fitted or top-dose-only effect, or effect the other way; inactive = no such curve, though single readings can be large or run the other way.

How the values were obtained:
[1] = Quantitative High-Throughput drug screen in 47 multiple myeloma cell lines against the NCATS MIPE library collection: KMS28PE_JCRB cell viability assay (AID 1918983); note: nearly all actives have a fitted effect of over 35% in size
Summary of the method: (§1)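 Inhibition of viability over 48 h was scored by ATP content (CellTiter-Glo) in 500-cell wells. Zero and full viability were defined by media-only and DMSO-only wells.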

[2] = Quantitative High-Throughput drug screen in 47 multiple myeloma cell lines against the NCATS MIPE library collection: L363_DSMZ cell viability assay (AID 1918984); note: nearly all actives have a fitted effect of over 40% in size
Summary of the method: as §1

[3] = Quantitative High-Throughput drug screen in 47 multiple myeloma cell lines against the NCATS MIPE library collection: OCIMY7_PLB cell viability assay (AID 1918987); note: nearly all actives have a fitted effect of over 65% in size
Summary of the method: as §1

[4] = Quantitative High-Throughput drug screen in 47 multiple myeloma cell lines against the NCATS MIPE library collection: OCIMY5_PLB cell viability assay (AID 1918988); note: nearly all actives have a fitted effect of over 65% in size
Summary of the method: as §1

[5] = Quantitative High-Throughput drug screen in 47 multiple myeloma cell lines against the NCATS MIPE library collection: OPM1_PLB cell viability assay (AID 1918989); note: nearly all actives have a fitted effect of over 40% in size
Summary of the method: as §1

[6] = Quantitative High-Throughput drug screen in 47 multiple myeloma cell lines against the NCATS MIPE library collection: U266_ATCC cell viability assay (AID 1919864); note: nearly all actives have a fitted effect of over 35% in size
Summary of the method: as §1

[7] = Quantitative High-Throughput drug screen in 47 multiple myeloma cell lines against the NCATS MIPE library collection: XG6_PLB cell viability assay (AID 1919865); note: nearly all actives have a fitted effect of over 40% in size
Summary of the method: as §1

[8] = Quantitative High-Throughput drug screen in 47 multiple myeloma cell lines against the NCATS MIPE library collection: KMS34_JCRB cell viability assay (AID 1918985); note: nearly all actives have a fitted effect of over 40% in size
Summary of the method: as §1

[9] = Quantitative High-Throughput drug screen in 47 multiple myeloma cell lines against the NCATS MIPE library collection: SKMM1_PLB cell viability assay (AID 1919863); settings: SKMM1 myeloma viability, CellTiter-Glo ATP, 48 h; viability: active compounds read low; note: nearly all actives have a fitted effect of over 35% in size; for viability: series mostly up to about 46 µM
Summary of the method: as §1
Potency is the fitted concentration of half-maximal effect.

CC(C)c1ccccc1Cc1cc(C(=O)Nc2ccc(S(=O)(=O)c3ccccc3C(C)(C)C)cc2)c(O)c(O)c1O
inactive: Potency [2]
active: Potency [1] 16.6 µM | Potency [3] 4.69 µM | Potency [4] 4.69 µM | Potency [5] 9.35 µM | Potency [6] 13.2 µM | Potency [7] 7.43 µM

O=C(C=Cc1cccnc1)NCCCCC1CCN(C(=O)c2ccccc2)CC1
active: Potency [1] 0.132 µM | Potency [8] 0.0166 µM | Potency [3] 0.0105 µM | Potency [4] 0.0418 µM | Potency [5] 0.0118 µM | Potency [9] 0.059 µM | Potency [6] 18.7 µM | Potency [7] 0.0743 µM

CCC1=C[C@@H]2CN(C1)Cc1c([nH]c3ccccc13)[C@@](C(=O)OC)(c1cc3c(cc1OC)N(C)[C@@H]1[C@@](O)(C(=O)OC)[C@H](OC(C)=O)[C@]4(CC)C=CCN5CC[C@]31[C@@H]54)C2
active: Potency [1] 0.0209 µM | Potency [8] 0.0166 µM | Potency [3] 0.166 µM | Potency [4] 0.0066 µM | Potency [5] 0.0264 µM | Potency [9] 0.0235 µM | Potency [6] 14.8 µM

O=C(CCCCCCNC(=O)c1cnc(N(c2ccccc2)c2ccccc2)nc1)NO
active: Potency [1] 7.43 µM | Potency [8] 5.9 µM | Potency [3] 13.2 µM | Potency [4] 4.69 µM | Potency [5] 6.62 µM | Potency [9] 9.35 µM | Potency [7] 14.8 µM

COc1cc2ncnc(Nc3ccc(F)c(Cl)c3)c2cc1NC(=O)C=CCN1CCCCC1
active: Potency [1] 23.5 µM | Potency [2] 2.35 µM | Potency [8] 26.4 µM | Potency [3] 1.32 µM | Potency [5] 7.43 µM | Potency [9] 20.9 µM | Potency [6] 1.18 µM | Potency [7] 4.18 µM

Nc1ccn([C@@H]2CS[C@H](CO)O2)c(=O)n1
inactive: Potency [1] | Potency [2] | Potency [4] | Potency [5] | viability [9] 127%

NC(=O)c1c(OCc2c(F)cc(Br)cc2F)nsc1NC(=O)NCCCCN1CCCC1
active: Potency [1] 18.7 µM | Potency [8] 20.9 µM | Potency [3] 8.33 µM | Potency [5] 13.2 µM | Potency [9] 29.6 µM | Potency [6] 29.6 µM | Potency [7] 7.43 µM
inactive: Potency [2]

Cn1cncc1[C@@](N)(c1ccc(Cl)cc1)c1ccc2c(c1)c(-c1cccc(Cl)c1)cc(=O)n2C
active: Potency [1] 8.33 µM | Potency [8] 0.833 µM | Potency [3] 0.0148 µM | Potency [4] 7.43 µM | Potency [5] 16.6 µM | Potency [9] 13.2 µM | Potency [7] 1.87 µM

CC=CC1=C(C(=O)O)N2C(=O)[C@H](NC(=O)[C@H](N)c3ccc(O)cc3)[C@@H]2SC1
active: Potency [3] 26.4 µM
inactive: Potency [1] | Potency [2] | Potency [8] | viability [9] 117% | Potency [7]

O=C1CCC[C@@H]2[C@H]3CCC[N+]4([O-])CCC[C@@H](CN12)[C@@H]34 (stereo partly specified)
inactive: Potency [1] | Potency [2] | Potency [8] | Potency [5]

COC(=O)C1=C(C)NC(C)=C(C(=O)OCCN2CCN(C(c3ccccc3)c3ccccc3)CC2)C1c1cccc([N+](=O)[O-])c1 (stereo unspecified)
active: Potency [7] 2.64 µM
inactive: Potency [1] | Potency [2] | Potency [3] | Potency [5] | viability [9] 126% | Potency [6]

CCn1cc(-c2ccnc3[nH]c(-c4cccc(CN(C)C)c4)cc23)c(-c2ccc(NC(=O)N(C)C)cc2)n1
active: Potency [1] 11.8 µM | Potency [8] 10.5 µM | Potency [3] 0.187 µM | Potency [4] 4.18 µM | Potency [5] 2.96 µM | Potency [9] 18.7 µM | Potency [6] 14.8 µM | Potency [7] 0.935 µM

Nc1ncnc2c1c(-c1cccc(OCc3ccccc3)c1)cn2C1CC(CN2CCCC2)C1 (stereo unspecified)
active: Potency [1] 1.05 µM | Potency [2] 0.332 µM | Potency [8] 11.8 µM | Potency [3] 1.48 µM | Potency [5] 5.9 µM | Potency [9] 20.9 µM | Potency [6] 16.6 µM | Potency [7] 5.26 µM

Cn1c(CNc2ccc(C(=N)N)cc2)nc2cc(C(=O)N(CCC(=O)O)c3ccccn3)ccc21
inactive: Potency [1] | Potency [2] | Potency [3] | Potency [4] | Potency [5] | Potency [6] | Potency [7]

CC(=O)OCC(=O)[C@@]1(O)[C@H](C)C[C@H]2[C@@H]3C=C(C)C4=Cc5c(cnn5-c5ccccc5)C[C@]4(C)[C@@H]3[C@@H](O)C[C@@]21C
active: Potency [1] 20.9 µM | Potency [8] 8.33 µM | Potency [3] 7.43 µM | Potency [4] 7.43 µM | Potency [5] 9.35 µM | Potency [9] 18.7 µM | Potency [6] 7.43 µM | Potency [7] 4.18 µM

O=C(O)CCCc1c[nH]c2ccccc12
inactive: Potency [1] | Potency [2] | Potency [8] | Potency [5] | viability [9] 113% | Potency [6]

C[C@@H]1CN(CC(=O)Nc2ccc3c(c2)Cc2cccc(-c4cc(=O)cc(N5CCOCC5)o4)c2S3)C[C@H](C)O1
active: Potency [1] 9.35 µM | Potency [2] 14.8 µM | Potency [3] 1.32 µM | Potency [5] 16.6 µM | Potency [7] 9.35 µM
